Among the data in ChEMBL document CHEMBL3988442, “University of Dundee, Small-Polar-MMV Screening Library” (2021) are Percent Effect values, retold here.

Set-up in all cases: scale not given: direction of the effect not stated beside the values
The target in assay [1] is Protein translocase subunit SecA (Escherichia coli (strain K12)) (UniProt P10408). Put plainly: Assay to Identify E. coli SecA ATPase Inhibitors. It counts as functional. The settings on record: 30 µM.
Assay [2] concerns the target T1, Ubiquitin-activating enzyme e1, putative (Leishmania donovani (strain BPK282A1)) (UniProt E9BSI1).
T1 sequence (whole entry): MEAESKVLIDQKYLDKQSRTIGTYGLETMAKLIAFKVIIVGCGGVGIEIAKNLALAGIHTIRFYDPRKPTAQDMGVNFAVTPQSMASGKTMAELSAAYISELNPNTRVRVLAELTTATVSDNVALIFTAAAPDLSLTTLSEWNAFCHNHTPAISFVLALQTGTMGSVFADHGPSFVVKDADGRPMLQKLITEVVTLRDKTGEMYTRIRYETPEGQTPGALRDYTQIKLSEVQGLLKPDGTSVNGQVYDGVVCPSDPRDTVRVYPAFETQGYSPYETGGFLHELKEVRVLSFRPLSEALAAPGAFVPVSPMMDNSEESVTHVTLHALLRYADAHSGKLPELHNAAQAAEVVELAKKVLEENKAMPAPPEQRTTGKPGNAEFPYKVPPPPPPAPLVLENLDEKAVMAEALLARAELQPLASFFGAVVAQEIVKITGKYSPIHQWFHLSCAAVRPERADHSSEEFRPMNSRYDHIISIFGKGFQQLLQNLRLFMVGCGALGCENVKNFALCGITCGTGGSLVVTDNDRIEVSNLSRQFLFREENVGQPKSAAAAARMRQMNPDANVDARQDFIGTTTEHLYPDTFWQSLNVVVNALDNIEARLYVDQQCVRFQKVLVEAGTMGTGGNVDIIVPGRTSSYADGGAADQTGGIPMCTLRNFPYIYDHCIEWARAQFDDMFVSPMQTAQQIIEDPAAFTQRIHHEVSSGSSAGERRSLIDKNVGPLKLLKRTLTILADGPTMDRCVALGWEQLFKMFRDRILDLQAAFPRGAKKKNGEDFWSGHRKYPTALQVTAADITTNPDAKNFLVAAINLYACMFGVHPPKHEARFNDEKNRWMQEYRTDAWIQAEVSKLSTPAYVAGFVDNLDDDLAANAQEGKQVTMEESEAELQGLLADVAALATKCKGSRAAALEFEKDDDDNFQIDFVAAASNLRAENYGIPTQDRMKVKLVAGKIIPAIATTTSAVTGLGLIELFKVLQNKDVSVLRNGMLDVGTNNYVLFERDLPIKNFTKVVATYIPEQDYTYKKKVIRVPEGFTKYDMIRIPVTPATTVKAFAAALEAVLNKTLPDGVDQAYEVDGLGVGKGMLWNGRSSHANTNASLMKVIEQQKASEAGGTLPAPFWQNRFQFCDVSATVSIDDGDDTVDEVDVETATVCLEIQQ
Put plainly: Leishmania donovani Ubiquitin Activating Enzyme (LdE1). The format is functional. The following applies: 30 µM.

Assay [3] concerns the target Sialic acid-binding Ig-like lectin 9 (Homo sapiens) (UniProt Q9Y336). Put plainly: Hs-Siglec9 ALPHAscreen SOP 20170721. The settings on record: 10 µM. In general terms: In Alpha technology, singlet oxygen from a donor bead excites a nearby acceptor bead.
For another assay, the system named is Trypanosoma cruzi. In words: Trypanosoma cruzi phosphomannomutase and mannose-1-phosphate guanylyltransferase assay. The format is functional. The settings on record: 10 µM.
For assay [4], the target named is T2, Arginase-2, mitochondrial (Homo sapiens) (UniProt P78540).
T2 sequence (whole entry): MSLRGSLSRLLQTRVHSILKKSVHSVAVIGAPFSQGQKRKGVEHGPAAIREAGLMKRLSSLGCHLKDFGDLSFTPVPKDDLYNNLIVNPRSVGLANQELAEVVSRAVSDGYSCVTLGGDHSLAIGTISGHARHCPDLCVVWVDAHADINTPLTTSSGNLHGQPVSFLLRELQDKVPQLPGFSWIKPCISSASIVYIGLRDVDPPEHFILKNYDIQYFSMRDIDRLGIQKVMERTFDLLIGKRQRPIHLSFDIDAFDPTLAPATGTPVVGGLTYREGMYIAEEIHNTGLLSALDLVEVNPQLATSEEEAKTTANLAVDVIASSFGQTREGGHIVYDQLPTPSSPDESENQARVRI
In words: in vitro enzyme assay to detect the production of urea directly proportional to the activity of Arginase II. Note: in the data most compounds retested in dose-response had high values. It counts as functional. The following applies: 33.3 µM.

Assay [5] addresses T3, Proteasome subunit beta (Trypanosoma cruzi) (UniProt O96673).
T3 sequence (whole entry): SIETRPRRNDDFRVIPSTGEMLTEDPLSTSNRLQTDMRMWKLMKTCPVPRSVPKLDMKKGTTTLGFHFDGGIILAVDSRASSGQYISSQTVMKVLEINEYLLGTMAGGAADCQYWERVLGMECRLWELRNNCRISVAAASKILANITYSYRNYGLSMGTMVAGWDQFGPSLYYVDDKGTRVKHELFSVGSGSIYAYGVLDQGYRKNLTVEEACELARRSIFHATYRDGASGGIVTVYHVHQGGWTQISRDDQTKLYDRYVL
Put plainly: Trypanosoma cruzi proteasome chymotrypsin-like activity (TcProtChymo) assay. Note: in the data most compounds retested in dose-response had high values. It counts as functional. The following applies: 9.37 µM.

The species entered for a further assay is Homo sapiens. In words: To identify inhibition of the IFN signalling (Jak-Stat) pathway via expression of an eGFP reporter gene under the control of an IFN-stimulated response element (ISRE) containing MxA promoter. The format is functional. The settings on record: 30 µM. (A reporter such as luciferase makes a cellular process visible.)
The target of assay [6] is T4, Tyrosyl-tRNA synthetase, putative (Trypanosoma cruzi (strain CL Brener)) (UniProt Q4DSP6).
T4 sequence (whole entry): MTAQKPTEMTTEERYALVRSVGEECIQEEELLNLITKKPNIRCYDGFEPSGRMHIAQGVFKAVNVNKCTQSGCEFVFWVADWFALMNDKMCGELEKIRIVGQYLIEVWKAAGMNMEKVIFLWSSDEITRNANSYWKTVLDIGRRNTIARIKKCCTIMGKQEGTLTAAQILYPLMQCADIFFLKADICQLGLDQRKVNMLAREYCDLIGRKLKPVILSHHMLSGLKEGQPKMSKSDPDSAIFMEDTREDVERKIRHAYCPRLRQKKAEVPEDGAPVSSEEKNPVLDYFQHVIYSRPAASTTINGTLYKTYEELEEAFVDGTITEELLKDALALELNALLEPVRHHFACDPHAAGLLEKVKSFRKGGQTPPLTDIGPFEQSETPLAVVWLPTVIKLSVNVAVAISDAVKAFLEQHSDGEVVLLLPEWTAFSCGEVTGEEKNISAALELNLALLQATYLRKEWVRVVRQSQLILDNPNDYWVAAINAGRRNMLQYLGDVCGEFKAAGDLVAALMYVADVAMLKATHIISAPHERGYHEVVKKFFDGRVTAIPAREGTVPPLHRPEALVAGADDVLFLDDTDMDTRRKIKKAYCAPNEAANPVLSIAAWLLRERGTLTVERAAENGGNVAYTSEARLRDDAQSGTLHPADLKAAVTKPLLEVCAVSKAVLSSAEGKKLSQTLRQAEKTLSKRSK
Put plainly: Trypanosoma cruzi tyrosyl tRNA synthetase (TcYRS) _High Tyrosine SOP. Note: in the data most compounds retested in dose-response had high values. It counts as functional. The following applies: 30 µM.

Assay [7] concerns the target T4, Tyrosyl-tRNA synthetase, putative (Trypanosoma cruzi (strain CL Brener)). In words: Trypanosoma cruzi tyrosyl tRNA synthetase (TcYRS) SOP. It counts as functional. The settings on record: 30 µM.
Assay [8] addresses Chromo domain-containing protein 1 (Saccharomyces cerevisiae (strain ATCC 204508 / S288c) (Baker's yeast)) (UniProt P32657). In words: ScCHD-1 Enzyme Inhibition Assay. Note: in the data most compounds retested in dose-response had high values. The format is functional. The settings on record: 30 µM.
For assay [9], the target named is AMP-activated protein kinase, AMPK (Homo sapiens) (UniProt P54646+O43741+P54619+Q9UGJ0+Q9Y478+Q13131+Q9UGI9). In words: AMP-dependent Kinase enzyme assay. An in vitro enzyme assay that detects ADP turnover that is directly proportional to AMPK activity. This uses naive AMPK that is activated during the assay with MK-8722. It counts as functional. The settings on record: 30 µM.

For some of these results: Entries with a potency or affinity are not part of this list.

Sequence of Chromo domain-containing protein 1 (Saccharomyces cerevisiae (strain ATCC 204508 / S288c) (Baker's yeast)) (P32657 whole entry, the tested form may be a part): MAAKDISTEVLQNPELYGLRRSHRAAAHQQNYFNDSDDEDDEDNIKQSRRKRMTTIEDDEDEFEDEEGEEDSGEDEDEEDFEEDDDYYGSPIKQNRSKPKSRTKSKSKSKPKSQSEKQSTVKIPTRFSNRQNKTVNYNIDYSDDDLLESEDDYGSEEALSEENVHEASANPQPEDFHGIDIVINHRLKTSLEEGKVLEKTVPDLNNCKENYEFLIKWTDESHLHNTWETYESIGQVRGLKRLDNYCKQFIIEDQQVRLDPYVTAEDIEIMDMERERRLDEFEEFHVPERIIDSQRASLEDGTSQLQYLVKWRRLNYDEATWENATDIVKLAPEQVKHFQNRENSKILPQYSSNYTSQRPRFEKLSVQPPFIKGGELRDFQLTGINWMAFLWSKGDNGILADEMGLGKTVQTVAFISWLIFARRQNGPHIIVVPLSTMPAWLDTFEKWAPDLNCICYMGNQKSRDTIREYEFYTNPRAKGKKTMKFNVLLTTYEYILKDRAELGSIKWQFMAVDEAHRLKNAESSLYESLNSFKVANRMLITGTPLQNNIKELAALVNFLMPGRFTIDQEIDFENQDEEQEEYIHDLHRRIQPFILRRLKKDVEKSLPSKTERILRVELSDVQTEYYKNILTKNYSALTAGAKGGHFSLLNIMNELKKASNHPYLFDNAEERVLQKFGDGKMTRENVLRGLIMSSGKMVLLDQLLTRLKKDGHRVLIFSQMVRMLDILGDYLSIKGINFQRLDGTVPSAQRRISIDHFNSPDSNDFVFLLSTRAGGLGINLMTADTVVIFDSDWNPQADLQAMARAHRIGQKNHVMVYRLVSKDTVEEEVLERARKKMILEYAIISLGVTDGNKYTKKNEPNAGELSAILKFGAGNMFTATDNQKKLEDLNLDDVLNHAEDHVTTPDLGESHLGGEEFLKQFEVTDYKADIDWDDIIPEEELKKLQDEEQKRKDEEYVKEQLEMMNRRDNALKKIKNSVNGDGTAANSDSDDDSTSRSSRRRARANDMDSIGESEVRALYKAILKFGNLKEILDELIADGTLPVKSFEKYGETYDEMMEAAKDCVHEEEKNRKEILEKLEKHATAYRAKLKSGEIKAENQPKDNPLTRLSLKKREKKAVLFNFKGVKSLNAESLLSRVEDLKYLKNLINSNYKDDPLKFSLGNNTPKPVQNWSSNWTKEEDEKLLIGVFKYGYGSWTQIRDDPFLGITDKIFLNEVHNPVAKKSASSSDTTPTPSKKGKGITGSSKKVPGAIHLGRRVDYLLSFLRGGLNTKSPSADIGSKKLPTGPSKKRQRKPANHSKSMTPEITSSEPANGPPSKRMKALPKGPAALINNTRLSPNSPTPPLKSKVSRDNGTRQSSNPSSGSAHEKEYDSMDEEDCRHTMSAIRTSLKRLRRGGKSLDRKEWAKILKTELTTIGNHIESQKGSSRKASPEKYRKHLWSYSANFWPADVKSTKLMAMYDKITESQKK
Sequence of Sialic acid-binding Ig-like lectin 9 (Homo sapiens) (Q9Y336 whole entry): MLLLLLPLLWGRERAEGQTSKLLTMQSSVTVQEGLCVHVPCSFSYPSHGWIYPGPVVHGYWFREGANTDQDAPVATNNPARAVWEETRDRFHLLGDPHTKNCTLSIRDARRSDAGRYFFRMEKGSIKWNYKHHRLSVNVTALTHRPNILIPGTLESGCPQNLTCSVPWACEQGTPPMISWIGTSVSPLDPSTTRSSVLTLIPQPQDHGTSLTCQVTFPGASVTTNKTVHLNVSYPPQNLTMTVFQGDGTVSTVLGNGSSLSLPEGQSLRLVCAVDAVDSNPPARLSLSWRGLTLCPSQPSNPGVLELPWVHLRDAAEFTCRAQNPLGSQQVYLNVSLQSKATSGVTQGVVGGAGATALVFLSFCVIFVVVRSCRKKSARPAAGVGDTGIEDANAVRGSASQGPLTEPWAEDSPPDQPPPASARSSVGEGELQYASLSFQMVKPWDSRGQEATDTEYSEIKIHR
Sequence of Protein translocase subunit SecA (Escherichia coli (strain K12)) (P10408 whole entry): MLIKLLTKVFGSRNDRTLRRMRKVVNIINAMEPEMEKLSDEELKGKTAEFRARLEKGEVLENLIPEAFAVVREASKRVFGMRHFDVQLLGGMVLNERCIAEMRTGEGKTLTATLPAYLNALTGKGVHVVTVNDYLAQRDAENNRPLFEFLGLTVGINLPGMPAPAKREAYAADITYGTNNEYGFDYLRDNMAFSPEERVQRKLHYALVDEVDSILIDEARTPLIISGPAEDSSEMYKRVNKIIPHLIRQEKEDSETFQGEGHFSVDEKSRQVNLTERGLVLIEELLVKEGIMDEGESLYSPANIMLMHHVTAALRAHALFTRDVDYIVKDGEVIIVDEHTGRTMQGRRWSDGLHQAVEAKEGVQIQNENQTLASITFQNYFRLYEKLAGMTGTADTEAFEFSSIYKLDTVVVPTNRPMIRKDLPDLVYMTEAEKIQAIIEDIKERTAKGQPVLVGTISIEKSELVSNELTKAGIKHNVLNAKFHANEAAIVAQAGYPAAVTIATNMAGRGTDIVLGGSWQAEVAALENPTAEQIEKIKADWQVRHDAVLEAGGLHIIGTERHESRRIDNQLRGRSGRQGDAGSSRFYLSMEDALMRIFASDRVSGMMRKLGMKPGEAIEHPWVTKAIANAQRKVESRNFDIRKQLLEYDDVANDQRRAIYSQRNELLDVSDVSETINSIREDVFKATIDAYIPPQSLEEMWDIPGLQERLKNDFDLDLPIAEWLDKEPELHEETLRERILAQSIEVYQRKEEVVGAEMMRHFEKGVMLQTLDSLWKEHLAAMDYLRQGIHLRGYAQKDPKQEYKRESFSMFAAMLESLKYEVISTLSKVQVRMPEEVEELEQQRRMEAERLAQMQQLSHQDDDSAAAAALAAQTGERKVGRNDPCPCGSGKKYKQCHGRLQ

In the case of `COc1cccc(CN2CCCC3(CCN(C(=O)c4ccco4)C3)C2)c1` (configuration not stated), the Percent Effect in assay [1] is -3.23%; in assay [2] it was 9.09%; in assay [3], 0.7%; in the assay on Trypanosoma cruzi, 0.563%; in assay [4] it was 5.02%; in assay [5], 17.8%. The Percent Effect in the assay listed under Homo sapiens was 5.54%; in assay [6], 14.5%; in assay [7], 15%; in assay [8], -3.31%.
As to `CCCS(=O)(=O)NCc1ncc(C)c(OC)c1C`, in assay [9], the Percent Effect worked out at 6.9%.
With `Cc1noc(C2CCN(C(=O)c3ccc(N(C)C)nc3)CC2)n1`, the Percent Effect was -1.18% in assay [1]; 12.8% in [2]; -5.05% in assay [3]; 3.29% with Trypanosoma cruzi; 1.23% in assay [4]; -0.0853% in [5]. Besides, the Percent Effect was 13.1% in the assay listed under Homo sapiens, 8.13% in [6], 20.5% in assay [7] and -1.36% in assay [8].
For `COC(=O)c1cccn1C1CCN(Cc2ccccc2)CC1`, the Percent Effect in assay [1] is 0.208%; in assay [2], 7.79%; in [3], 10%; in the assay with Trypanosoma cruzi, 2.05%; in assay [4], -10.9%; in assay [5], 6.49%. In addition, the Percent Effect in the assay filed under Homo sapiens is 16.2%; in assay [6], 3.92%; in assay [7], 11.8%; in [8], -3.52%.
For `O=C(COc1ccc(-n2cccn2)nn1)NC1CCCCC1`, the Percent Effect in assay [9] is -0.431%.
As to `CN(Cc1noc(C2CC2)n1)C1CCN(Cc2ccncc2)C1` (configuration not stated), the Percent Effect is -0.687% in [1]; 20.5% in [2]; -22.8% in assay [3]; 6.1% in the assay with Trypanosoma cruzi; 7.38% in assay [4]; 14.4% in assay [5]. The Percent Effect in the assay listed under Homo sapiens is 12%; in assay [6], 1.44%; in [7], 22.9%; in assay [8] it was -9.5%.
On to `Cn1cc(CN2CCCC3(CCCN3S(C)(=O)=O)C2)cn1` (configuration not stated), for which the Percent Effect in [1] is -3.74%; in assay [2] it was 9.09%; in [3] it was -4.49%; with Trypanosoma cruzi, -4.77%; in assay [4], 2.02%; in [5] it was 12.3%. The Percent Effect in the assay listed under Homo sapiens is -3.8%; in [6] it was 5.79%; in assay [7], 10.3%; in [8], 1.97%.
